Measured values: PubChem BioAssay
Activity calls are given as the source filed them.

Key:
[1] = binders of probe aFSTL3 on microarray, primary screen, stem cell growth factor project, biochemical, small-molecule microarray, fluorescence 635/667 (AID 1064); conditions: higher = more signal;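 further: measures binding of the biotinylated anti-FSTL3 antibody to printed compounds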
[2] = binders from COS7 lysate, DM2A8 probe, primary screen, torsin A project, cell lysate, small-molecule microarray, fluorescence 635/667 (AID 1065); conditions: higher = more signal, COS7 lysate expressing mutant human TOR1A
[3] = binders of probe aFGF2 on microarray, primary screen, stem cell growth factor project, biochemical, small-molecule microarray, fluorescence 635/667 (AID 1067); conditions: higher = more signal;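 further: measures binding of biotinylated aFGF2 protein to printed compounds on slides; z-score merges feature fluorescence and signal-to-noise across triplicate slides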
[4] = binders of probe aFGF10 on microarray, primary screen, stem cell growth factor project, biochemical, small-molecule microarray, fluorescence 635/667 (AID 1071); conditions: higher = more signal;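 further: score merges 667 nm spot intensity and signal to noise from triplicate slides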
[5] = target: Neurogenic locus notch homolog protein 2 (Homo sapiens) (UniProt Q04721); assay: Notch2 binders on small-molecule microarrays, primary screen, biochemical, small-molecule microarray, 635 nm fluorescence, stem cell growth factors (AID 1073); conditions: Notch2 binding, higher = more signal
[6] = target: Pro-neuregulin-1, membrane-bound isoform (Homo sapiens) (UniProt Q02297); assay: NRG1 binders on small-molecule microarrays, primary screen, psychiatric disease protein project, biochemical, small-molecule microarray, fluorescence 635/667 (AID 1075); conditions: NRG1 binding, 635 nm fluorescence, higher = more signal;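 further: score combines 667 nm spot fluorescence with signal to noise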
Pro-neuregulin-1, membrane-bound isoform (Homo sapiens), sequence (Q02297 whole entry, looked up, the tested form may be a part, canonical isoform): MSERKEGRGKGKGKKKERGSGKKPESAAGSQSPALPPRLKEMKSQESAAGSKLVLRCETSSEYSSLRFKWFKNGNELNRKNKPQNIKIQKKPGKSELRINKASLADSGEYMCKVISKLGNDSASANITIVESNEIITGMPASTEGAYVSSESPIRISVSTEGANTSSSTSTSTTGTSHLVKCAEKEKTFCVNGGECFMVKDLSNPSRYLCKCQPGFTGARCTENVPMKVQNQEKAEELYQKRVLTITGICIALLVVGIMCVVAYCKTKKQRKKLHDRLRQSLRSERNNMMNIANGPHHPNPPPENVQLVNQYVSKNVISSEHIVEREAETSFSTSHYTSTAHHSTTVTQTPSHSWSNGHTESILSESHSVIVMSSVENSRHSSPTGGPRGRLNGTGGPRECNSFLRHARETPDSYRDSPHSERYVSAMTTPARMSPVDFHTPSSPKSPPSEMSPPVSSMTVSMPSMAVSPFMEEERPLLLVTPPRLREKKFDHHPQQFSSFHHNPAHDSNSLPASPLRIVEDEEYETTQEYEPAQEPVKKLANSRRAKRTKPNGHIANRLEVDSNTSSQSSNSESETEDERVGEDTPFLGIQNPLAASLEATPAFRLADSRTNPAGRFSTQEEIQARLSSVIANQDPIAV

[7] = tested on: Neuregulin-1 EGF-like domain; assay: binders of neuregulin-1 EGF-like domain, primary screen, biochemical, small-molecule microarray, 635 nm fluorescence (AID 1081); conditions: small-molecule microarray binding, higher = more signal;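 further: binding of the protein to compounds printed on small-molecule microarray slides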
[8] = FRG1 promoter luciferase signal modulators, primary screen, FRG1 inhibition for FSHD, cell-based, C2C12 myotubes, firefly/Renilla luciferase, luminescence (AID 1084); conditions: higher = more signal, called active from +8 up or from −8 down
[9] = binders of probe aFST on microarray, primary screen, stem cell growth factor project, biochemical, small-molecule microarray, fluorescence 635/667 (AID 1086); conditions: higher = more signal;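 further: score merges 667 nm fluorescence with signal-to-noise of each printed compound spot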
[10] = binders of probe aHhip on microarray, primary screen, stem cell growth factor project, biochemical, small-molecule microarray, fluorescence 635/667 (AID 1087); conditions: higher = more signal;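 further: score merges spot fluorescence at 667nm with spot signal to noise ratio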
[11] = tested on: PRMT1 (protein arginine N-methyltransferase 1); assay: PRMT1 binders on small-molecule microarrays, primary screen, biochemical, small-molecule microarray, 635 nm fluorescence (AID 1088); conditions: small-molecule microarray binding, higher = more signal;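 further: binding of Prmt1 protein to compounds spotted on small-molecule microarray slides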
[12] = yeast growth modulation, basal conditions, primary screen, YJM789 clinical isolate, OD600, 24 h (AID 1089);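 further: growth of clinical yeast isolate S. cerevisiae YJM 789 seeded 1000 cells per well; test concentration not given here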; conditions: S. cerevisiae YJM789 growth, higher = more signal, called active from +8 up or from −8 down
[13] = fission yeast growth modulation, primary screen, strain 972, OD600, 24 h, no modulator (AID 1090);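 further: basal condition with compound alone and no growth modifier present; test concentration not given here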; conditions: S. pombe 972 growth, higher = more signal, called active from +8 up or from −8 down
[14] = S. cerevisiae growth modulation with rapamycin, primary screen, strain BY4716, OD600, 96 h (AID 1091); conditions: higher = more signal, called active from +8 up or from −8 down; further: test concentration not given here
[15] = target: Torsin-1A-interacting protein 2 (Homo sapiens) (UniProt Q8NFQ8); assay: LULL1 binders on small-molecule microarray, primary screen, cell lysate, human LULL1 lysate, 635/667 nm fluorescence (AID 1092); conditions: hLULL1 lysate binding, 635 nm fluorescence, higher = more signal;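 further: probe is lysate of COS7 cells overexpressing human LULL1; score merges per-feature 667 nm fluorescence with signal-to-noise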
Torsin-1A-interacting protein 2 (Homo sapiens), sequence (Q8NFQ8 whole entry, looked up): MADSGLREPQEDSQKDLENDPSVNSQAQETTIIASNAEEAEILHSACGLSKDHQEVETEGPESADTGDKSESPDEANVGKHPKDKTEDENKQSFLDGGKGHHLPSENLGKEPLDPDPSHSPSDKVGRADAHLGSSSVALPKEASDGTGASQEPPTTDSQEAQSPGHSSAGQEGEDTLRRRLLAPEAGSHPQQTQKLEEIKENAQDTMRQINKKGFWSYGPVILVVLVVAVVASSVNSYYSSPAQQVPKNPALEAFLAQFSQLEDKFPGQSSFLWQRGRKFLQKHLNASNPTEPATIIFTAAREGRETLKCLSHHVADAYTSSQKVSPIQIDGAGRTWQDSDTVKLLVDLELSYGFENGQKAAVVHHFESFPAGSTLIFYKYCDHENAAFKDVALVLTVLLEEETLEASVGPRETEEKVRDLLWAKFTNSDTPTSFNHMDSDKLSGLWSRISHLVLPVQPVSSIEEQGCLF

[16] = E. coli growth modulation, two-sided OD650, primary screen, E. coli filamentation project, strain DRC41, 24 h (AID 1093); conditions: OD650, 24 h, higher = more signal, called active from +8 up or from −8 down;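 further: MC1000 strain lacking acrAB efflux and sulA so SOS filamentation is blocked; test concentration not given here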
[17] = small-molecule microarray binders of probe aLefty2, primary screen, biochemical, biotinylated probe, 635/667 nm fluorescence (AID 1094); conditions: higher = more signal;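 further: score merges spot fluorescence near 667 nm with spot signal-to-noise ratio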
[18] = tested on: Noggin (protein binding on small-molecule microarray); assay: Noggin binders on small-molecule microarray, primary screen, biochemical, 635/667 nm fluorescence (AID 1095); conditions: 635 nm fluorescence, higher = more signal;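 further: score merges 667 nm feature fluorescence with signal to noise over triplicate slides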
[19] = target: Neurogenic locus notch homolog protein 3 (Homo sapiens) (UniProt Q9UM47); assay: NOTCH3 binders on small-molecule microarray, primary screen, biochemical, 635/667 nm fluorescence (AID 1096); conditions: NOTCH3 binding, 635 nm fluorescence, higher = more signal
Neurogenic locus notch homolog protein 3 (Homo sapiens), sequence (Q9UM47 whole entry, looked up): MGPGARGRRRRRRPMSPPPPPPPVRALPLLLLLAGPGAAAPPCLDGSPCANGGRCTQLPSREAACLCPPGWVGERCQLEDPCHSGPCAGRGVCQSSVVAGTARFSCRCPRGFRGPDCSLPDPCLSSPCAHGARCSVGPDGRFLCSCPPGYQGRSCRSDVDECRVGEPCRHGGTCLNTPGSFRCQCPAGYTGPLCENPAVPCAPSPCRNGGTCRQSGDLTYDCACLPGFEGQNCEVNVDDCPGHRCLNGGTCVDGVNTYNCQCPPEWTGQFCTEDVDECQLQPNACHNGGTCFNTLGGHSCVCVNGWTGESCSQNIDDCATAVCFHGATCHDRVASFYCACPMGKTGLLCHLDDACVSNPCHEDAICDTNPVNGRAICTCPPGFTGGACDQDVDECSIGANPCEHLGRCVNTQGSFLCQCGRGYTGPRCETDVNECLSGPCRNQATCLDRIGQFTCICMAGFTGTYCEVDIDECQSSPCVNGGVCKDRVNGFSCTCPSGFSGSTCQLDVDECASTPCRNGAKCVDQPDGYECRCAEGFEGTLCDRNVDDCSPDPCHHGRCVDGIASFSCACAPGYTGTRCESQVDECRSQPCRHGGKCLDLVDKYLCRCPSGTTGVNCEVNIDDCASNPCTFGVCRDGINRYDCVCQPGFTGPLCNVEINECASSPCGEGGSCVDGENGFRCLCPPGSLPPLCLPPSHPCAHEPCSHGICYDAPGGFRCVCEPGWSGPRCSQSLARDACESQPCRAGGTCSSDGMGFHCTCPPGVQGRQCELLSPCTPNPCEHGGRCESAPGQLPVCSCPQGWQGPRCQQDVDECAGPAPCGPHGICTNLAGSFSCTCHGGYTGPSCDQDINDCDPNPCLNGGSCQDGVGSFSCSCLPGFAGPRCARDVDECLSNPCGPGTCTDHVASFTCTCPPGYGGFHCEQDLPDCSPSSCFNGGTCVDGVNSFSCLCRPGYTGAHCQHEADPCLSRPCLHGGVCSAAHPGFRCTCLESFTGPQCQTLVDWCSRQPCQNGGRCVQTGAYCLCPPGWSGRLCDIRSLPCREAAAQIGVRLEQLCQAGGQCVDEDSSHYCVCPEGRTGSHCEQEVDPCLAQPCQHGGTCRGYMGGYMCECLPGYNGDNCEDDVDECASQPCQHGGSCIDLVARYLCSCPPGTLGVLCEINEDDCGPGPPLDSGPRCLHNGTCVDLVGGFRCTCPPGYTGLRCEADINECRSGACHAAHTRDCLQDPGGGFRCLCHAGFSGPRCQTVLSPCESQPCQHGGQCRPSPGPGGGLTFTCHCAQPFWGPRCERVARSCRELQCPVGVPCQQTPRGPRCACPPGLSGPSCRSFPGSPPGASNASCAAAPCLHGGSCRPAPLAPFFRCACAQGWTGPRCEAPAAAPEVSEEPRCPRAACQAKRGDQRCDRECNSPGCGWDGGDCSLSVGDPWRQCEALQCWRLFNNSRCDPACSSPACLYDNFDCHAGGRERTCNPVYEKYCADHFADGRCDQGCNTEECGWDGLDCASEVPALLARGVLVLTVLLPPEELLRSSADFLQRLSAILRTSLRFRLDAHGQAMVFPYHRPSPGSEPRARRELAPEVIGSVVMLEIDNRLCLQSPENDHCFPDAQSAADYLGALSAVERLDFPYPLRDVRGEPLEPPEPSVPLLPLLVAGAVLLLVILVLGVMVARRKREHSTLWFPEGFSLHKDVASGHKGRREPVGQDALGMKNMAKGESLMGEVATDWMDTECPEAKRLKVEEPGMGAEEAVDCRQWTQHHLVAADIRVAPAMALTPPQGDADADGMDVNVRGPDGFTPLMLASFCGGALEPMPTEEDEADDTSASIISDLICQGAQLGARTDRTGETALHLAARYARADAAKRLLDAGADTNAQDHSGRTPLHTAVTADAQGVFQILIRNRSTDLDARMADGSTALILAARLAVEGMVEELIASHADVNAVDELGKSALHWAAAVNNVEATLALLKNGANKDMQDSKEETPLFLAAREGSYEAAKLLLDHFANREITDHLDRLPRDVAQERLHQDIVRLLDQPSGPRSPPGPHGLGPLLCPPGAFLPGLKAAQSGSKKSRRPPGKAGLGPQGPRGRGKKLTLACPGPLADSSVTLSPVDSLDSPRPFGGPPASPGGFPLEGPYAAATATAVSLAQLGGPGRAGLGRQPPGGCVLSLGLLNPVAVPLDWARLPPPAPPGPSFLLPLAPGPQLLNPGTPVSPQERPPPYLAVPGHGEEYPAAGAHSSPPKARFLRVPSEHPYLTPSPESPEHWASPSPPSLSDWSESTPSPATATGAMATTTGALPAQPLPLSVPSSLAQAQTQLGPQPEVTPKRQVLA

[20] = small-molecule microarray binders of probe aEGFR, primary screen, biochemical, biotinylated probe, 635/667 nm fluorescence (AID 1097); conditions: higher = more signal;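 further: probe is a biotinylated anti-EGFR antibody binding compounds printed on slides; score combines fluorescence near 667 nm and signal to noise of each spot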

SMILES: O=C1C2C=CC(C(O)c3ccc4c(c3)OCO4)N(Nc3ccc([N+](=O)[O-])cc3)C2C(=O)N1c1ccccc1 (stereo not given)
- composite z-score [1]: -0.407
- composite z-score [2]: 0.566
- composite z-score [3]: 0.0019
- composite z-score [4]: 0.791
- composite z-score [5]: 1.05
- composite z-score [6]: 0.626
- composite z-score [7]: 0.65
- z-score [8]: -0.383 (inactive)
- composite z-score [9]: 0.314
- composite z-score [10]: -0.134
- composite z-score [11]: 0.66
- z-score [12]: -0.664 (inactive)
- z-score [13]: 0.484 (inactive)
- z-score [14]: 1.36 (inactive)
- composite z-score [15]: 1.97
- z-score [16]: -0.245 (inactive)
- composite z-score [17]: -0.222
- composite z-score [18]: -0.0077
- composite z-score [19]: 0.777
- composite z-score [20]: 0.006

SMILES: COCCCNC(=O)[C@]1(Cc2ccccc2)N=C(c2ccc(OCCCO)cc2)O[C@@H]1c1ccccc1CN=[N+]=[N-]
- composite z-score [1]: 0.134
- composite z-score [2]: 0.719
- composite z-score [3]: 0.0584
- composite z-score [4]: 1.03
- composite z-score [5]: 1.49
- composite z-score [6]: 1.87
- composite z-score [7]: 0.837
- z-score [8]: -2.22 (inactive)
- composite z-score [9]: 0.88
- composite z-score [10]: -0.156
- composite z-score [11]: 1.55
- z-score [12]: -2.05 (inactive)
- z-score [13]: 1.05 (inactive)
- z-score [14]: 0.842 (inactive)
- composite z-score [15]: 3.59
- z-score [16]: 1.03 (inactive)
- composite z-score [17]: 0.195
- composite z-score [18]: 0.53
- composite z-score [19]: 1.08
- composite z-score [20]: 0.0326

SMILES: Cc1ccc(/C=C/C=O)cc1
- composite z-score [1]: 0.16
- composite z-score [2]: -0.513
- composite z-score [3]: -0.0704
- composite z-score [4]: 0.2
- composite z-score [5]: -0.516
- composite z-score [6]: -0.0188
- composite z-score [7]: -0.452
- z-score [8]: 0.944 (inactive)
- composite z-score [9]: -0.0522
- composite z-score [10]: 0.0156
- composite z-score [11]: -0.379
- z-score [12]: 0.427 (inactive)
- z-score [13]: -4.06 (inactive)
- z-score [14]: -0.141 (inactive)
- composite z-score [15]: -0.1
- z-score [16]: 0.492 (inactive)
- composite z-score [17]: -0.123
- composite z-score [18]: -0.244
- composite z-score [19]: -0.998
- composite z-score [20]: -0.135

SMILES: OB1C=CCC(CCc2ccccc2)O1 (stereo not given)
- composite z-score [1]: 0.0393
- composite z-score [2]: -0.334
- composite z-score [3]: -0.0883
- composite z-score [4]: -0.254
- composite z-score [5]: -0.809
- composite z-score [6]: -0.995
- composite z-score [7]: -0.989
- z-score [8]: -0.209 (inactive)
- composite z-score [9]: -0.393
- composite z-score [10]: -0.132
- composite z-score [11]: -1.12
- z-score [12]: -1.95 (inactive)
- z-score [13]: -2.06 (inactive)
- z-score [14]: -0.762 (inactive)
- composite z-score [15]: -1.05
- z-score [16]: 1.96 (inactive)
- composite z-score [17]: -0.192
- composite z-score [18]: -0.0988
- composite z-score [19]: -1.12
- composite z-score [20]: -0.211

SMILES: O=C1[C@H]2C=C(Br)[C@H](C[C@@H]2OCCCCCCO)[C@@]12CO2
- composite z-score [1]: 0.125
- composite z-score [2]: 0.629
- composite z-score [3]: -0.0443
- composite z-score [4]: -0.0632
- composite z-score [5]: -0.565
- composite z-score [6]: -0.429
- composite z-score [7]: -0.394
- z-score [8]: -0.0205 (inactive)
- composite z-score [9]: 0.0363
- composite z-score [10]: 0.122
- composite z-score [11]: -0.729
- z-score [12]: 0.335 (inactive)
- z-score [13]: -1.29 (inactive)
- z-score [14]: 1.32 (inactive)
- composite z-score [15]: -0.283
- z-score [16]: -1.74 (inactive)
- composite z-score [17]: 0.0183
- composite z-score [18]: 0.387
- composite z-score [19]: -0.615
- composite z-score [20]: -0.131

SMILES: CC(=O)NCCCC[C@@H]1NC(=O)[C@H]2C[C@@H](C(=O)O)[C@@H](c3ccc(O)cc3)N2C1=O
- composite z-score [1]: -0.0025
- composite z-score [2]: 0.843
- composite z-score [3]: -0.0135
- composite z-score [4]: 0.607
- composite z-score [5]: 1.23
- composite z-score [6]: 1.1
- composite z-score [7]: 1.3
- z-score [8]: -0.316 (inactive)
- composite z-score [9]: 0.904
- composite z-score [10]: 0.213
- composite z-score [11]: 1.55
- z-score [12]: 2.13 (inactive)
- z-score [13]: -2.62 (inactive)
- z-score [14]: 2.72 (inactive)
- composite z-score [15]: 2.84
- z-score [16]: -0.817 (inactive)
- composite z-score [17]: 0.14
- composite z-score [18]: 1.67
- composite z-score [19]: 1.04
- composite z-score [20]: 0.138

SMILES: CCOC(=O)C[C@H]1[C@H](OC(=O)c2ccc(-c3ccccc3)cc2)[C@@H](NC(=O)c2ccccc2)c2cc(OCCCO)ccc2N1C(=O)Cc1ccc(OC)cc1
- composite z-score [1]: -0.287
- composite z-score [2]: -0.0212
- composite z-score [3]: -0.163
- composite z-score [4]: 0.0185
- composite z-score [5]: -0.639
- composite z-score [6]: -0.31
- composite z-score [7]: -0.198
- z-score [8]: -0.304 (inactive)
- composite z-score [9]: -0.0166
- composite z-score [10]: -0.374
- composite z-score [11]: -0.719
- z-score [12]: 0.883 (inactive)
- z-score [13]: -0.414 (inactive)
- z-score [14]: 1.45 (inactive)
- composite z-score [15]: 0.734
- z-score [16]: 0.258 (inactive)
- composite z-score [17]: -0.192
- composite z-score [18]: 0.23
- composite z-score [19]: -0.712
- composite z-score [20]: -0.21

SMILES: C#CCN1[C@@H](Cc2ccc(O)cc2)C(=O)O[C@H](Cc2ccccc2)[C@@H]1/C=C/C1CC1
- composite z-score [1]: -0.353
- composite z-score [2]: 0.336
- composite z-score [3]: -0.142
- composite z-score [4]: 0.199
- composite z-score [5]: -0.586
- composite z-score [6]: -0.37
- composite z-score [7]: 0.207
- z-score [8]: -3.33 (inactive)
- composite z-score [9]: 0.0959
- composite z-score [10]: -0.279
- composite z-score [11]: -0.193
- z-score [12]: -0.257 (inactive)
- z-score [13]: -4.95 (inactive)
- z-score [14]: 1.09 (inactive)
- composite z-score [15]: 0.602
- z-score [16]: -0.495 (inactive)
- composite z-score [17]: -0.144
- composite z-score [18]: -0.204
- composite z-score [19]: -0.139
- composite z-score [20]: -0.0081

SMILES: COc1ccc([C@H]2OC[C@@H]3CCC(=O)N32)cc1
- composite z-score [1]: -0.136
- composite z-score [2]: 0.428
- composite z-score [3]: -0.169
- composite z-score [4]: 0.733
- composite z-score [5]: 0.471
- composite z-score [6]: 0.0194
- composite z-score [7]: 1.19
- z-score [8]: 0.0543 (inactive)
- composite z-score [9]: 0.664
- composite z-score [10]: -0.0581
- composite z-score [11]: -0.136
- z-score [12]: -0.481 (inactive)
- z-score [13]: -0.809 (inactive)
- z-score [14]: 0.981 (inactive)
- composite z-score [15]: 0.399
- z-score [16]: -0.013 (inactive)
- composite z-score [17]: -0.0699
- composite z-score [18]: 0.397
- composite z-score [19]: 1.01
- composite z-score [20]: 0.0826

SMILES: O=C1O[C@@H](c2ccccc2)[C@@H](c2ccccc2)N2[C@@H](c3ccccc3OCCO)[C@]3(C(=O)Nc4ccccc43)[C@@H](C(=O)O)[C@H]12
- composite z-score [1]: -0.229
- composite z-score [2]: -0.0324
- composite z-score [3]: 0.0301
- composite z-score [4]: 0.551
- composite z-score [5]: 0.522
- composite z-score [6]: 1.57
- composite z-score [7]: 1.12
- z-score [8]: -1.84 (inactive)
- composite z-score [9]: -0.0073
- composite z-score [10]: 0.0524
- composite z-score [11]: 1.02
- z-score [12]: 0.232 (inactive)
- z-score [13]: -1.1 (inactive)
- z-score [14]: -1.17 (inactive)
- composite z-score [15]: 3.02
- z-score [16]: -0.413 (inactive)
- composite z-score [17]: -0.175
- composite z-score [18]: -0.314
- composite z-score [19]: 0.406
- composite z-score [20]: -0.185
